Rac1 mut GTP: GTP binding modulators of activated mutant Rac1, primary screen, biochemical, bead-based flow cytometry, multiplex, fluorescent GTP | 0.11% of 190,000 active | GST-Rac1 activated beads; actives lie on both sides; 100% means binding = to untreated wells | percent activity (GTP binding), % at 10 µM | AID 764, 2007;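 active means GTP binding at least 20 percentage points away from the 100% baseline, in either direction, so actives lie on both sides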
HRas wt GTP: modulators of GTP binding to HRas wildtype, primary screen, biochemical, bead-based flow cytometry, multiplex; 0.14% of 190,000 active; GTPase HRas (Homo sapiens), P01112; GTP binding activity, % at 10 µM; GST-Ras wt beads, Bodipy-FL-GTP binding; actives lie on both sides; AID 759, 2007;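 active means GTP binding activity at least 20% away from the 100% baseline, either lowered as inhibitor or raised as activator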;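 further: 0% = unlabeled GTP competition control and 100% = no-compound control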
Target sequence (P01112 whole entry, looked up): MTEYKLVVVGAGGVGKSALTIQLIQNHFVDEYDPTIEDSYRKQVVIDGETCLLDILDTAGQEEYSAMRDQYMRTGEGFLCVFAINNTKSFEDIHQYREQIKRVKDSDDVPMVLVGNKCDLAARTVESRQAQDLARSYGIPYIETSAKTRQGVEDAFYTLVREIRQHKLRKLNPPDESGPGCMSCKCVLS
Rab2 wt GTP: modulators of GTP binding to Rab2A wildtype, primary screen, biochemical, dog, bead-based flow cytometry, multiplex | GST-Rab2 wt beads, Bodipy-GTP binding | GTP binding activity, % at 10 µM | 0.19% of 190,000 active | AID 760, 2007;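 active means GTP binding activity at least 20 points away from 100%, either lowered or raised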;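 further: 0% = beads with excess unlabeled GTP and 100% = no-compound control corrected for plate trend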
Rab7 wt modul: modulators of GTP binding to Rab7, primary screen, biochemical, wildtype, multiplex bead flow cytometry | 0.055% of 190,000 active | GST-Rab7 beads, fluorescent GTP binding; actives lie on both sides; untreated = 100%, excess cold GTP = 0% | GTP binding activity (percent of control), % at 10 µM | AID 758, 2007;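 active means fluorescent GTP binding to Rab7 beads changed by at least 20 points from the 100% baseline, either direction, mostly lower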;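 further: median green fluorescence of bound Bodipy-FL-GTP per Rab7 bead population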
Rac1 wt GTP bind: wildtype Rac1 GTP binding modulators, primary screen, biochemical, GST-Rac1 beads, flow cytometry, multiplex. fluorescent GTP binding; actives lie on both sides; 0 = cold GTP competed, 100 = untreated. 0.27% of 190,000 active. GTP binding activity (% of control), % at 10 µM. Ras-related C3 botulinum toxin substrate 1 (Homo sapiens), P63000;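 active means GTP binding activity at least 20 points away from the 100% control level, either lower or higher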
Cdc42 wt GTP: modulators of GTP binding to wildtype Cdc42, primary screen, biochemical, multiplex bead flow cytometry, Bodipy-GTP; Cell division control protein 42 homolog (Homo sapiens), P60953; GST-Cdc42 beads; actives lie on both sides; percent activity (GTP binding), % at 10 µM; 0.2% of 190,000 active; AID 761, 2007;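 active means percent activity GTP binding at least 20 points away from the 100% baseline, either down as inhibitor or up as activator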;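 further: median bead fluorescence of bound Bodipy-FL-GTP at 100 nM; 0% = excess unlabeled GTP control and 100% = no compound control; below 100% means less GTP binding so inhibitor and above means activator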
Target sequence (P60953 whole entry, looked up): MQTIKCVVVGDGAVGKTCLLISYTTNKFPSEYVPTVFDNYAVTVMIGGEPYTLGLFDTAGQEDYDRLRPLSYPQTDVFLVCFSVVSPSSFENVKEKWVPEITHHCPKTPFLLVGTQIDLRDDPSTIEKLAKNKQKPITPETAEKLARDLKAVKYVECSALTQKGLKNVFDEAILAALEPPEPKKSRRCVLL
* hit, by the source's call; [ ] = another dose, or the depositor's remark. Compounds with a hit are over-represented: about 0.38% of the library has one in this group of screens.

SMILES | Rac1 mut GTP | HRas wt GTP | Rab2 wt GTP | Rab7 wt modul | Rac1 wt GTP bind | Cdc42 wt GTP
CCN(CC)C(=S)SCC(=O)Nc1nc(=O)c2ccccc2s1 | 96 | 96 | 95 | 93 | 99 | 94
O=C(O)COc1ccccc1/C=N/NC(=O)c1cc(-c2ccc(F)cc2)nc2ccccc12 | 84 | 87 | 86 | 99 | 78* | 82
N#Cc1c(Nc2ccccc2)c(/C=N/N=C/c2ccccc2)c[nH]c1=O | 88 | 76* | 81 | 81 | 75* | 81
COc1ccc(-c2nnc(CSc3nc4ccccc4c(=O)n3C)o2)cc1OC | 104 | 107 | 106 | 106 | 120*[activator] | 104
COc1cc2ccccc2cc1C(=O)NC(=S)Nc1cccc(C(=O)O)c1 | 80 | 76* | 75* | 85 | 81 | 75*
O=S1(=O)N=C(N(CCO)/N=C/c2ccncc2)c2ccccc21 | 76* | 67* | 66* | 83 | 56* | 64*
COc1ccc(-c2nnc3n2N=C(C)CS3)cc1OC | 91 | 93 | 93 | 94 | 89 | 95
Cc1c(Cl)cccc1NC(=O)NCc1ccncc1 | 95 | 97 | 94 | 95 | 99 | 97
CC(C)Cn1c(N)c(S(=O)(=O)c2cccs2)c2nc3ccccc3nc21 | 99 | 100 | 100 | 99 | 100 | 101
COc1cc(/C=N/NC(=O)CN(Cc2ccccc2)S(=O)(=O)c2ccc3c(c2)OCCO3)ccc1O | 88 | 81 | 78* | 90 | 78* | 89
O=C(COc1ccccc1[N+](=O)[O-])Nc1cc(Cl)ccc1C(=O)O | 79* | 85 | 83 | 92 | 87 | 80
Cc1ccc(C(=O)Nc2ccnc(-c3cccnc3)n2)cc1 | 94 | 94 | 94 | 92 | 89 | 94
Cc1cc2nc(-c3ccc(SCc4ccccn4)nc3)[nH]c2cc1C | 95 | 98 | 96 | 104 | 88 | 92
CCC(=O)c1ccc(OCC(=O)O)c(OC)c1 | 104 | 100 | 101 | 96 | 122*[activator] | 105
CCOC(=O)c1nn(-c2ccccc2)c(=O)cc1SC(C)C | 96 | 95 | 63* | 96 | 97 | 99
CCOC(=O)C1=C(N)OC2=C(C(=O)CCC2)C1c1ccco1 (configuration not stated) | 92 | 97 | 101 | 98 | 94 | 94
N#Cc1ccc2ccn(CC(=O)N3CCCc4ccccc43)c2c1 | 106 | 109 | 109 | 110 | 129*[activator] | 109
COc1ccc(/C=C2\N=C(SC)SC2=O)cc1OC | 81 | 81 | 77* | 64* | 81 | 82
Cc1cc(=S)cc(C)n1CCO | 98 | 98 | 98 | 95 | 97 | 94
O=C(Nc1ccc(Cl)cc1Cl)N1CCN(c2ncccn2)CC1 | 94 | 94 | 95 | 94 | 97 | 95
O=C(O)C1=C[C@@H](c2ccccc2)C[C@@H](OCc2ccc(CO)cc2)O1 | 92 | 92 | 94 | 101 | 93 | 90
CCN(CC)c1ccc(-c2nn3c(-c4cccnc4)nnc3s2)cc1 | 84 | 73* | 73* | 88 | 83 | 72*
COc1ccc2c(c1)nc(SCC(=O)c1ccc(Br)s1)n2C | 100 | 102 | 104 | 103 | 101 | 101
CCO[C@@H]1OC(C(=O)N2CCOCC2)=C[C@H](c2ccccc2)[C@H]1CCCO | 95 | 98 | 95 | 96 | 98 | 99
Cc1ccc(COc2ccsc2C(=O)O)cc1 | 115 | 114 | 117 | 98 | 118 | 120*[activator]
SMILES | Rac1 mut GTP | HRas wt GTP | Rab2 wt GTP | Rab7 wt modul | Rac1 wt GTP bind | Cdc42 wt GTP
COc1cc(CO)cc(Br)c1OCC(=O)Nc1cccc2ccccc12 | 96 | 101 | 101 | 106 | 103 | 103
CNc1nc(SC)nc(N(C)C#N)n1 | 94 | 91 | 95 | 102 | 96 | 96
O=C(O)COc1ccccc1/C=N/NC(=O)c1cccc(S(=O)(=O)Nc2cccc(Cl)c2)c1 | 82 | 87 | 82 | 94 | 75* | 82
O=c1c2ccc([N+](=O)[O-])cc2ncn1CCOc1ccccc1 | 87 | 81 | 79* | 95 | 76* | 84
Cc1coc(=N)n1CC(=O)c1ccc(Cl)cc1 | 95 | 95 | 98 | 101 | 99 | 99
CCCOc1ccc(C(CC(=O)O)NC(=O)c2sc3ccccc3c2Cl)cc1 (configuration not stated) | 69* | 77* | 75* | 93 | 76* | 72*
Cc1ccc(NCC(=O)c2ccccc2)cc1Cl | 92 | 78* | 88 | 82 | 91 | 93
Cc1ccccc1C(=O)Nc1ccc2c(C#N)c3nc4ccccc4nc3n2c1 | 88 | 80 | 76* | 89 | 76* | 88
CN(C)c1ccc(N2CC(C)(C)C2=O)cc1 | 94 | 91 | 94 | 98 | 92 | 93
N=c1oc2ccc3ccccc3c2cc1-c1nc(-c2ccccc2)cs1 | 82 | 82 | 79* | 92 | 79* | 83
C/C(=N\NC(=O)c1ccc([N+](=O)[O-])cc1Cl)c1ccccc1 | 95 | 96 | 98 | 96 | 97 | 97
CCN1/C(=C\C=C2\C(=O)N(C)C(=S)N2C)Sc2ccccc21 | 88 | 83 | 94 | 93 | 88 | 97
CCC(=O)Nc1nc(-c2ccc3c(c2)OCCO3)cs1 | 100 | 100 | 101 | 102 | 103 | 103
CC1CCCN(c2ccc3nc4ccccc4c(=O)n3n2)C1 (configuration not stated) | 87 | 80 | 81 | 96 | 78* | 84
O=C(O)c1ccccc1OCc1ccccc1Br | 126*[activator] | 122*[activator] | 129*[activator] | 120*[activator] | 142*[activator] | 139*[activator]
O=C(NNc1nc(-c2ccccc2)c2cc(Br)ccc2n1)c1ccc(S(=O)(=O)N2CCCCC2)cc1 | 93 | 95 | 93 | 99 | 96 | 94
